The structures appear in SMILES notation. Inconclusive results are not listed. The source made the active and inactive calls. The calls were made as follows: active = hit-call score of the fitted dose curve at least 0.9, where 1 is the maximum; inconclusive = response in the unintended direction; inactive = score below 0.9.

Chain of human Janus Kinase 2 (Jak2), JAK2 (gene 3717) (O60674 whole entry, looked up): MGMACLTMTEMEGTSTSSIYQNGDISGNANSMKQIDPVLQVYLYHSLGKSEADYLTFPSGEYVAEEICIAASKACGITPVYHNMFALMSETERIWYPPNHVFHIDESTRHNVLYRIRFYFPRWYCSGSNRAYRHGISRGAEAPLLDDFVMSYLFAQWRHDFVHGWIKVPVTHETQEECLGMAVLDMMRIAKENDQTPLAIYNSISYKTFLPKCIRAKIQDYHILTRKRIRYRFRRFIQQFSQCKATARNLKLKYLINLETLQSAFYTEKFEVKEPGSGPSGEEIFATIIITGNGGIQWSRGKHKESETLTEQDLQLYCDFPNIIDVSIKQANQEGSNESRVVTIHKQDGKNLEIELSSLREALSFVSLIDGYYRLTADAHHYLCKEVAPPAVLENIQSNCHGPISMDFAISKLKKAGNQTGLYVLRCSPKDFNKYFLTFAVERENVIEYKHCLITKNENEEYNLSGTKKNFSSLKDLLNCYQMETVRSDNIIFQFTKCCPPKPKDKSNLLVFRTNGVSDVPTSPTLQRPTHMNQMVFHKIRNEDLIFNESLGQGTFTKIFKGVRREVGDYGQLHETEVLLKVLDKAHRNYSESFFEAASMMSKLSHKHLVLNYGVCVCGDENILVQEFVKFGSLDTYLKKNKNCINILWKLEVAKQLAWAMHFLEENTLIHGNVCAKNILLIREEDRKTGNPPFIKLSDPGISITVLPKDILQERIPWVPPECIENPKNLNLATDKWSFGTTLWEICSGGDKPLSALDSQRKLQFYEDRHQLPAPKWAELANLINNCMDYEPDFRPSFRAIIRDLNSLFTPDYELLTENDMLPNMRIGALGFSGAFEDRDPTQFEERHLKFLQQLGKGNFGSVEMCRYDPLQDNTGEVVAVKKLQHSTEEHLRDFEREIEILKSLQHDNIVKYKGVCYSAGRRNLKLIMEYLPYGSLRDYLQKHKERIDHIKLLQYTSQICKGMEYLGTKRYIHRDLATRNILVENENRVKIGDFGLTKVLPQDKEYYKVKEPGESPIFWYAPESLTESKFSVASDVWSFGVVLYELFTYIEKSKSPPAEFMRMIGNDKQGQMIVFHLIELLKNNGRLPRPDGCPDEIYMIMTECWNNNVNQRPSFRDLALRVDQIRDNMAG

The target of the first assay is human Ephrin type-A Receptor 1 (EphA1), EPHA1 (gene 2041) (UniProt P21709). As to the kind of experiment: NVS_ENZ_hEphA1: NovaScreen (NVS) Enzymatic Assay for human Ephrin type-A Receptor 1 (EphA1) (AID 2283158).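 Also: activity is signal loss versus DMSO meaning EphA1 kinase inhibition.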 In a few lines: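 Cell-free enzymatic assay with recombinant EphA1 and fluorescent substrate; product separated by electrophoretic mobility shift, fluorescence intensity read 1 hour after dosing. Loss of signal versus DMSO baseline; primary duplicate screen at 25 uM, actives followed to 50 uM top concentration.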
Chain of human Ephrin type-A Receptor 1 (EphA1), EPHA1 (gene 2041) (P21709 whole entry, looked up): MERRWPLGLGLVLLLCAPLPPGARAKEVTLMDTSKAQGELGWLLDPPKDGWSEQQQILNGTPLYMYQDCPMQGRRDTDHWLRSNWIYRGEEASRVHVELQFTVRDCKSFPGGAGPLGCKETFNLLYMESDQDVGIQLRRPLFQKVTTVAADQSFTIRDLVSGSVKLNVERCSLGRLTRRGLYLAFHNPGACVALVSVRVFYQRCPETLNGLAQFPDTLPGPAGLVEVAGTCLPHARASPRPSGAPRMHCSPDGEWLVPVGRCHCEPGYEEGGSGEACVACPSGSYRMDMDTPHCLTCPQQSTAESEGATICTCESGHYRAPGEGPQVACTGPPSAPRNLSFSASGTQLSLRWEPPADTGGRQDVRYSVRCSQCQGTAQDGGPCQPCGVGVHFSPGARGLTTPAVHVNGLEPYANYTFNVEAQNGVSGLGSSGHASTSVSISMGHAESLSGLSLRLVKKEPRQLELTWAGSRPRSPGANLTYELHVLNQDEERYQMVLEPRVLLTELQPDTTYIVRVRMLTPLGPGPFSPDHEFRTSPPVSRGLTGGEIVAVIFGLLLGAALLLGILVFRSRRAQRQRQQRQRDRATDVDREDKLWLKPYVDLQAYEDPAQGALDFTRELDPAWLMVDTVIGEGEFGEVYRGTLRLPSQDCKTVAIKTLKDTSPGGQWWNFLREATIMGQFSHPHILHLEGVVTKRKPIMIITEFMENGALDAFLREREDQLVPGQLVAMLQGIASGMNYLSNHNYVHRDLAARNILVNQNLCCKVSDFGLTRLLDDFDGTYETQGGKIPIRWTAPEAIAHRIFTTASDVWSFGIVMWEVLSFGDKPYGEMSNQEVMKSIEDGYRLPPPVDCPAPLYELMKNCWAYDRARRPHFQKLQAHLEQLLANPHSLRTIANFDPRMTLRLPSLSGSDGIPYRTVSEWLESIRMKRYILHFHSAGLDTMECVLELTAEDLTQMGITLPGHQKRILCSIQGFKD
With `CC(O)CC(C)(C)O` (stereo unspecified), the outcome was inactive.
`CCCCCc1ccc(N)cc1`: the compound was called inactive.
Same read-out and setting: in the case of `CCCCCCCCN(C)CCCCCCCC` it was “inactive”; in that of `CC1(C)NC(=O)N(c2ccc([N+](=O)[O-])c(C(F)(F)F)c2)C1=O`, “inactive”.

The target in another assay is human Janus Kinase 2 (Jak2), JAK2 (gene 3717) (UniProt O60674). The assay can be described thus: NVS_ENZ_hJak2: NovaScreen (NVS) Enzymatic Assay for human Janus Kinase 2 (Jak2) (AID 2283169). In a few lines:
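Single-point duplicate screen at 25 uM, with hits run in concentration series to a 50 uM top dose. Substrate-product separation by mobility shift with fluorescence detection, 1 h post-dosing; DMSO baseline.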
Take `CCO[Si](CCCNC(N)=O)(OCC)OCC`: the call was inactive.
For `O=C(O)Cc1cc(I)c(Oc2ccc(O)c(I)c2)c(I)c1`, the compound was classed as inactive.
Still for that read-out and setting: in the case of `O=C(OCCCCCCOC(=O)c1ccccc1)c1ccccc1` it was “inactive”; in that of `O=C(O)c1ccccc1C(=O)OCc1ccccc1`, “inactive”.

Another assay deals with human Matrix Metalloproteinase-7 (MMP7), MMP7 (gene 4316) (UniProt P09237). As to the kind of experiment: NVS_ENZ_hMMP7: NovaScreen (NVS) Enzymatic Assay for human Matrix Metalloproteinase-7 (MMP7) (AID 2283183). In a few lines: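 Compounds first tested at 25 uM in duplicate, then at up to 50 uM in concentration series if active. Protease activity measured by fluorescence intensity 1 h after dosing, with fitting relative to DMSO.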
Chain of human Matrix Metalloproteinase-7 (MMP7), MMP7 (gene 4316) (P09237 whole entry, looked up): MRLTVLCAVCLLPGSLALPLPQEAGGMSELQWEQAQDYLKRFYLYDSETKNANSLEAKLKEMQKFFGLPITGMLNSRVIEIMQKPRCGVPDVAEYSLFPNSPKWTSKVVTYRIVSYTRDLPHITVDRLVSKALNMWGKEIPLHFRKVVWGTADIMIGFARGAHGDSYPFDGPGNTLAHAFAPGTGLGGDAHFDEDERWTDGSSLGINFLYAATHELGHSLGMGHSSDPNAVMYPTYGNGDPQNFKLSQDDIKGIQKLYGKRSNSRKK
Consider `CO[C@H]1/C=C/O[C@@]2(C)Oc3c(C)c(O)c4c(O)c(c(/C=N/N5CCN(C)CC5)c(O)c4c3C2=O)NC(=O)/C(C)=C\C=C\[C@H](C)[C@H](O)[C@@H](C)[C@@H](O)[C@@H](C)[C@H](OC(C)=O)[C@@H]1C`, for which the result was inactive.
Turning to `O=C(O)Cn1c(=O)n(Cc2ccc(Br)cc2F)c(=O)c2ccc(Cl)cc21`, the outcome was inactive.
As for `COCC(C)OCC(C)OCC(C)O` (stereo unspecified), the outcome was inactive.

The target in another assay is human Matrix Metalloproteinase-2 (MMP2), MMP2 (gene 4313) (UniProt P08253). As to the kind of experiment: NVS_ENZ_hMMP2: NovaScreen (NVS) Enzymatic Assay for human Matrix Metalloproteinase-2 (MMP2) (AID 2283184). The procedure: NVS_ENZ_hMMP2 is a biochemical, single-readout assay that uses extracted gene-proteins in a cell-free assay. Measurements were taken 1 hour after chemical dosing in a 96-well plate.NVS_ENZ_hMMP2 is one of one assay component(s) measured or calculated from the NVS_ENZ_hMMP2 assay. It is designed to make measurements of enzyme activity, a form of enzyme reporter, as detected with fluorescence intensity signals by Fluorescence technology.Data from the assay component NVS_ENZ_hMMP2 was analyzed into 1 assay endpoint. This assay endpoint, NVS_ENZ_hMMP2, was analyzed in the positive analysis fitting direction relative to DMSO as the negative control and baseline of activity. Using a type of enzyme reporter, loss-of-signal activity can be used to understand changes in the enzymatic activity as they relate to the gene MMP2. Furthermore, this assay endpoint can be referred to as a primary readout, because this assay has produced multiple assay endpoints where this one serves a enzymatic activity function. To generalize the intended target to other relatable targets, this assay endpoint is annotated to the protease intended target family, where the subfamily is matrix metalloproteinase.
Chain of human Matrix Metalloproteinase-2 (MMP2), MMP2 (gene 4313) (P08253 whole entry, looked up): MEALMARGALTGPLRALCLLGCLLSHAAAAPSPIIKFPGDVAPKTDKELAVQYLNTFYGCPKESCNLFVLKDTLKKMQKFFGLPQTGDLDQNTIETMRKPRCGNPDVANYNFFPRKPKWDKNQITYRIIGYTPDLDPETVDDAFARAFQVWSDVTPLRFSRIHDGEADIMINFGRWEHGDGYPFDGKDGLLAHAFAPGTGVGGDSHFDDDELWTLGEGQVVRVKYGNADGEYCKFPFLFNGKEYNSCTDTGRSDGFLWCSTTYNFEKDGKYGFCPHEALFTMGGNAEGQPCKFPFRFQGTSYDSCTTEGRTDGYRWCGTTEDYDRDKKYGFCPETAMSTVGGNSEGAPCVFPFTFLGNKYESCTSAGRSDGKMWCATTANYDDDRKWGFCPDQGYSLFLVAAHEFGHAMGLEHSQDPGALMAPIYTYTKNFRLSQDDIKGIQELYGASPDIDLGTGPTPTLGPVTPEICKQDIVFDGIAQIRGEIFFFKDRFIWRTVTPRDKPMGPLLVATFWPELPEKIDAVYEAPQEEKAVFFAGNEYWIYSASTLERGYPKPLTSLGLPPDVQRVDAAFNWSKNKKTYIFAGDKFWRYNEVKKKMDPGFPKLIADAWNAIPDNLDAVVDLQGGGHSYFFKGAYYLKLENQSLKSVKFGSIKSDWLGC
Binding assays used specific radioligands (tritiated, iodinated) with non-radioactive competitive displacement ligands in agonist or antagonist protocols (as indicated) and various reference compounds and inhibitors to titrate specific binding to receptors and transporters. Most enzyme assays (CYPs, kinases, phosphatases, proteases, HDACs) used recombinant protein and specific substrates (fluorescence mostly, some colorimetric and radioactive) and inhibitors, followed by a biochemical separation of substrate and product. All assays for the biochemical HTS were initially run in duplicate at a single concentration (10 uM for CYP450 assays and 25 uM for all others). […] Each assay was run with positive and negative controls, and concurrent controls on every plate. The follow-up (secondary) screen tested active chemical-pairs in concentration series, as well as a few additional assays not tested in the primary screen, some selected negative inactives, and several cases re-run in the concentration series for confirmatory purposes.
Consider `CO[C@H]1/C=C/O[C@@]2(C)Oc3c(C)c(O)c4c(O)c(c(/C=N/N5CCN(C)CC5)c(O)c4c3C2=O)NC(=O)/C(C)=C\C=C\[C@H](C)[C@H](O)[C@@H](C)[C@@H](O)[C@@H](C)[C@H](OC(C)=O)[C@@H]1C`, for which the result was inactive.
The same measure, in the same setting: in the case of `CC(C)(c1cc(Br)c(O)c(Br)c1)c1cc(Br)c(O)c(Br)c1` it was “inactive”; in that of `CCCCCCCCCCCC[N+](C)(C)C`, “inactive”.

The target of the next assay is human Matrix Metalloproteinase-3 (MMP3), MMP3 (gene 4314) (UniProt P08254). As to the kind of experiment: NVS_ENZ_hMMP3: NovaScreen (NVS) Enzymatic Assay for human Matrix Metalloproteinase-3 (MMP3) (AID 2283185). In a few lines: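 Fluorescent substrate turnover by recombinant MMP3 read after 1 h, signal loss scored against DMSO. Compounds first run in duplicate at 25 uM single dose, then actives confirmed by concentration series.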
Chain of human Matrix Metalloproteinase-3 (MMP3), MMP3 (gene 4314) (P08254 whole entry, looked up): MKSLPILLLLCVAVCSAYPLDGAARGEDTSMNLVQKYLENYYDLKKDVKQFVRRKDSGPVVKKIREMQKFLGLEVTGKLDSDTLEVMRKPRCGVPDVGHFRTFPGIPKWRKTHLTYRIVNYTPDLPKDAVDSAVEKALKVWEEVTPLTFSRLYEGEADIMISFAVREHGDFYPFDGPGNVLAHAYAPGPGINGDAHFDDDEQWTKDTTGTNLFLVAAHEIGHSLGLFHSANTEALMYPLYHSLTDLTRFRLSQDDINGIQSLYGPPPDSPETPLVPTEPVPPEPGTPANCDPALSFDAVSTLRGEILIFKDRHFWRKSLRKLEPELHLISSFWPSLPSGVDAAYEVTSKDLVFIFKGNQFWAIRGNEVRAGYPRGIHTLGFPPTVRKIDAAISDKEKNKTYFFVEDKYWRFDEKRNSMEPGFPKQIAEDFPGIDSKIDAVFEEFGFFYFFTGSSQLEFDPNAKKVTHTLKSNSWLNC
With `CN(C)c1ccc(C(=C2C=CC(=[N+](C)C)C=C2)c2ccc(N(C)C)cc2)cc1`, the call was inactive.
Same read-out and setting: in the case of `O=C(O)Cc1cc(I)c(Oc2ccc(O)c(I)c2)c(I)c1` it was “inactive”.
Broadly, the AC50 is the concentration at which the activity in the assay is half-maximal. Turning to `CCCOC(=O)c1cc(O)c(O)c(O)c1`, the AC50 was 11.9 µM (active).
As for `CCCCCCCCOc1ccc(C(=O)c2ccccc2)c(O)c1`, the result was inactive.

In another assay the target is human Phosphodiesterase 5 (PDE5), PDE5A (gene 8654) (UniProt O76074). The assay can be described thus: NVS_ENZ_hPDE5: NovaScreen (NVS) Enzymatic Assay for human Phosphodiesterase 5 (PDE5) (AID 2283194). In a few lines: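 Screening began in duplicate at 25 uM, with actives taken into concentration-response. Enzyme activity of recombinant PDE5 toward its substrate was measured at 1 h by fluorescence mobility-shift detection, relative to DMSO controls.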
In the case of `Cc1cc(F)ccc1-c1cc(N2CC[C@@H](O)[C@H]2CO)ncc1N(C)C(=O)C(C)(C)c1cc(C(F)(F)F)cc(C(F)(F)F)c1`, the concentration at half-maximal activity (AC50) was 4.05 µM (active).
Turning to `COc1cccc([C@H](O)C2CCN(CCc3ccc(F)cc3)CC2)c1OC`, the outcome was inactive.
For the compound `CC[C@H](NC(=O)c1cc(F)ccc1NS(=O)(=O)c1cccc2cccnc12)c1ccccc1`, the call was inactive.

Values taken from PubChem BioAssay (EPA / NIEHS).
